PubChem BioAssay (NCATS)
Results filed as inconclusive are left out. A call without a number means that no potency is given here. A number with no mark means an inactive call. Active and inactive are the calls of the source. Calls come from the whole dose curve; as a rule, active = well fitted inhibition curve with a large enough effect; inconclusive = small, poorly fitted or top-dose-only effect; inactive = flat fitted curve, though single readings scatter.

Columns and labels:
[1] = qHTS profiling for inhibitors of Plasmodium falciparum proliferation (AID 504749); for all read-outs here: nearly all actives have a fitted effect of over 60% in size; conditions: P. falciparum in erythrocytes, SYBR Green DNA, 72 h; for activity, negative = inhibition: at 28.7 µM (top of the series)
In short: (§1)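 Infected RBCs, 0.3% parasitemia/2.5% Hct final; cpd 72 h, 37 C, 5% CO2; lysis buffer with saponin/triton/SYBR Green I, o/n RT dark; FI 485/535; norm. to artemisinin (0.29 uM) and DMSO.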

3D7 = assay: as above; conditions: P. falciparum in erythrocytes, SYBR Green DNA, 72 h; series mostly up to 28.7 µM
In short: as §1

7G8 = assay: as above; conditions: P. falciparum in erythrocytes, SYBR Green DNA, 72 h; series mostly up to 28.7 µM
In short: as §1

AA1029 = assay: as above; conditions: P. falciparum in erythrocytes, SYBR Green DNA, 72 h; series mostly up to 28.7 µM
In short: as §1

AS120 = assay: as above; conditions: P. falciparum in erythrocytes, SYBR Green DNA, 72 h; series mostly up to 28.7 µM
In short: as §1

ATS189 = assay: as above; conditions: P. falciparum in erythrocytes, SYBR Green DNA, 72 h; series mostly up to 28.7 µM
In short: as §1
Potency is the fitted concentration of half-maximal effect.

Row | SMILES | Potency ([1]; parasite line A) | Potency ([1]; parasite line B) | Potency (3D7) | Potency (7G8) | Potency (AA1029) | Potency (AS120) | Potency (ATS189) | activity, negative = inhibition ([1]; parasite line A) | activity, negative = inhibition ([1]; parasite line B)
1 | Oc1cc(Cl)ccc1Oc1ccc(Cl)cc1Cl | 11.2 µM (active) | 5.01 µM (active) | 11.2 µM (active) | 1.12 µM (active) | 7.94 µM (active) | 3.98 µM (active) | 7.08 µM (active) |  | 
2 | Oc1ccccc1-c1ccccc1 |  |  | inactive | inactive | inactive | inactive | inactive | -2.25% | -2.09%
3 | CC(C)NCC(O)c1ccccc1Cl (stereo unspecified) |  | 11.2 µM (active) |  | 4.47 µM (active) | 4.47 µM (active) | 12.6 µM (active) |  |  | 
4 | CCOC(=O)C1(c2ccccc2)CCN(CCC(C#N)(c2ccccc2)c2ccccc2)CC1 | 2.51 µM (active) | 3.16 µM (active) | 2.51 µM (active) | 2.24 µM (active) | 3.16 µM (active) | 2.24 µM (active) | 3.55 µM (active) |  | 
5 | NCC(CC(=O)O)c1ccc(Cl)cc1 (stereo unspecified) |  |  | inactive | inactive | inactive | inactive | inactive | 6.71% | 18.2%
6 | CC(C)(C)CC(C)(C)c1ccc(O)cc1 |  |  | inactive | 12.6 µM (active) | inactive |  | inactive | -18.1% | 
7 | C[C@]12C/C(=C/O)C(=O)C[C@@H]1CC[C@@H]1[C@@H]2CC[C@@]2(C)[C@H]1CC[C@]2(C)O |  |  | inactive |  | inactive | inactive | inactive | -16.2% | 
8 | Nc1ccncc1 |  |  | inactive | inactive | inactive | inactive | inactive | 15.2% | 1.68%
9 | c1ccc2c(c1)OCC(C1=NCCN1)O2 (stereo unspecified) |  |  |  |  | inactive | inactive | inactive | -17.7% | -17.9%
10 | c1ccc(C2CC2)c(OCC2=NCCN2)c1 |  |  | inactive |  | inactive | inactive | inactive | 6.76% | 4.47%
11 | CC[C@@H](CO)NC(=O)[C@@H]1C=C2c3cccc4[nH]cc(c34)C[C@H]2N(C)C1 |  |  | inactive |  | inactive | inactive | inactive | 17.2% | 1.58%
12 | O=c1[nH]c2ccccc2n1C1CCN(CCCC(c2ccc(F)cc2)c2ccc(F)cc2)CC1 |  |  | 15.8 µM (active) |  | inactive |  | inactive |  | -29.2%
13 | Clc1ccc(COC(Cn2ccnc2)c2ccc(Cl)cc2Cl)cc1 (stereo unspecified) | 3.55 µM (active) | 2.51 µM (active) | 3.16 µM (active) | 0.398 µM (active) | 4.47 µM (active) | 1 µM (active) | 3.16 µM (active) |  | 
14 | Cc1ccc(S(=O)(=O)N[C@@H](CCCCN)C(=O)CCl)cc1 | 7.08 µM (active) |  |  | 8.91 µM (active) | 10 µM (active) | 11.2 µM (active) |  |  | 
15 | CC(C)(N)Cc1ccc(Cl)cc1 |  |  | inactive |  |  | inactive |  | -1.24% | 1.12%
16 | CN1C[C@H](CNC(=O)OCc2ccccc2)C[C@@H]2c3cccc4c3c(cn4C)C[C@H]21 | 7.08 µM (active) |  |  | 5.01 µM (active) | 6.31 µM (active) | 10 µM (active) | 10 µM (active) |  | 
17 | CCC1(C2=NCCN2)Cc2ccccc2O1 (stereo unspecified) |  |  | inactive |  | 11.2 µM (active) |  | 7.94 µM (active) | 5.76% | 6.35%
18 | CCC(C(N)=O)N1CCCC1=O (stereo unspecified) |  |  | inactive | inactive | inactive | inactive | inactive | 2.96% | 6.9%
19 | CC(=O)[C@H]1CC[C@H]2[C@@H]3CC[C@H]4C[C@](C)(O)CC[C@]4(C)[C@H]3CC[C@]12C |  |  | inactive | inactive | inactive | inactive | inactive | 3.34% | 12.8%
20 | c1ccc2c(c1)Nc1ccccc1S2 |  |  | 4.47 µM (active) |  |  | inactive |  |  | 
21 | Cc1ncc(CNC(=O)N(CCCl)N=O)c(N)n1 |  |  | inactive | inactive | inactive | inactive | inactive | 6.89% | 3.28%
22 | C#CCOC(C(=O)OCCN(C)C)(c1ccccc1)c1ccccc1 |  |  | inactive | 10 µM (active) |  | inactive | inactive | -0.224% | 7.7%
23 | CC1NCCOC1c1ccccc1 (stereo unspecified) |  |  | inactive | inactive | inactive | inactive | inactive | 8.85% | 5.03%
24 | CCN(CC)CCN1C(=O)CN=C(c2ccccc2F)c2cc(Cl)ccc21 |  |  | inactive |  |  | inactive |  | -1.62% | -4.36%
25 | O=C(O)c1ccc2[nH]cc(CCCCN3CC=C(c4ccccc4)CC3)c2c1 |  |  | inactive | inactive | inactive | inactive | inactive | 5.66% | 0.723%
26 | O=C1NCN(c2ccccc2)C12CCN(CC1COc3ccccc3O1)CC2 (stereo unspecified) |  |  | inactive | 12.6 µM (active) | inactive | inactive | inactive | -17.5% | 5.67%
27 | CCN(CC)CCOC(=O)C(O)(c1ccccc1)c1ccccc1 |  |  | inactive | inactive | inactive | inactive | inactive | 9.85% | -20.6%
